Test systems include RPMI-8226 leukemia; OVCAR-8 ovarian; OVCAR-5 ovarian; OVCAR-4 ovarian; SK-OV-3 ovarian; IGROV1 ovarian; OVCAR-3 ovarian; HS 578T breast; NCI/ADR-RES ovarian; T-47D breast; BT-549 breast; MDA-MB-435 melanoma; SW-620 colon; HCT-116 colon; HCC-2998 colon; KM12 colon; MCF7 breast.
What all share (experiment): NCI-60 one-dose screen, 48 h (100 = growth as untreated, 0 = no growth, -100 = all killed)
Settings in all cases: 10 µM unless noted

This note sets out measurements from PubChem BioAssay (NCI).

SMILES strings stand for the structures. The panel holds about 83,000 compounds, 20% with a hit somewhere; the sample as a whole holds those more often.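 Compound tested at a single concentration for 48 hours in 96-well plates; a percent growth value below 10 was scored as active.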 Values without a mark were called inactive. Activity calls are given as the source filed them.

`Cn1cc(-c2ccc(-c3cn(C)c4ncccc34)[nH]2)c2cccnc21`: the growth with RPMI-8226 leukemia is 31.9%; in the experiment on OVCAR-8 ovarian, 23.3%; in the experiment on OVCAR-5 ovarian, -6.91% (active); in the experiment with OVCAR-4 ovarian, -44.4% (active); with SK-OV-3 ovarian it was 106%; in the experiment on IGROV1 ovarian it was 73.8%. Besides, the growth is -36.9% (active) in the experiment on OVCAR-3 ovarian; 45.7% in the experiment on HS 578T breast; 76% in the experiment with NCI/ADR-RES ovarian; -29.1% (active) in the experiment with T-47D breast; -12% (active) with BT-549 breast; 86.6% with MDA-MB-435 melanoma. The growth in the experiment on SW-620 colon was 24%; with HCT-116 colon it was 67.3%; in the experiment with HCC-2998 colon it was 33.3%; in the experiment with KM12 colon, 14.6%.

`CCN(CC)CCCCNc1ccc(NCCCCN(CC)CC)c2c1C(=O)c1ccccc1C2=O`: the growth in the experiment with RPMI-8226 leukemia was 47.8%; with OVCAR-8 ovarian it was 72.9%; with OVCAR-5 ovarian it was 114%; in the experiment on OVCAR-4 ovarian it was 84.1%; in the experiment with SK-OV-3 ovarian it was 122%; in the experiment on IGROV1 ovarian, 71.8%. Besides, the growth was 91.5% with OVCAR-3 ovarian; 101% in the experiment on HS 578T breast; 83.4% in the experiment on NCI/ADR-RES ovarian; 122% in the experiment on T-47D breast; 95.6% in the experiment with BT-549 breast; 56% with MDA-MB-435 melanoma. Moreover, the growth was -7.96% (active) in the experiment with SW-620 colon, 79.1% in the experiment on MCF7 breast, -58.4% (active) in the experiment on HCT-116 colon and 26.9% in the experiment on KM12 colon.

On to `CC1=CC(=O)CC(C)(C)[C@@]1(O)/C=C/[C@@H](C)O`, for which the growth was 109% in the experiment on RPMI-8226 leukemia; 90.1% with OVCAR-8 ovarian; 103% in the experiment on OVCAR-5 ovarian; 106% in the experiment on OVCAR-4 ovarian; 113% with SK-OV-3 ovarian; 107% with IGROV1 ovarian. Also, the growth with OVCAR-3 ovarian was 108%; with HS 578T breast, 105%; in the experiment on NCI/ADR-RES ovarian it was 95.6%; in the experiment on T-47D breast, 91.7%; in the experiment on BT-549 breast, 105%; in the experiment on MDA-MB-435 melanoma it was 102%. The growth in the experiment with SW-620 colon was 105%; in the experiment with HCT-116 colon, 101%; with HCC-2998 colon, 94.7%; with KM12 colon, 102%.

As to `COc1cc(-c2c3c(nc4c2c(C)nn4-c2ccccc2)-c2ccccc2C(=O)C3=O)cc(OC)c1OC`, the growth with RPMI-8226 leukemia is 55.2%; in the experiment on OVCAR-8 ovarian, 80.1%; in the experiment with OVCAR-5 ovarian, 103%; in the experiment with OVCAR-4 ovarian it was 78.5%; in the experiment with SK-OV-3 ovarian, 104%; with IGROV1 ovarian, 94.9%. Further, the growth with OVCAR-3 ovarian is -29.4% (active); in the experiment with HS 578T breast it was 111%; in the experiment with NCI/ADR-RES ovarian it was 79.7%; in the experiment with T-47D breast, 72.4%; in the experiment on MDA-MB-435 melanoma, -0.815% (active); in the experiment with SW-620 colon, 86.2%. The growth in the experiment with MCF7 breast is 57.7%; in the experiment on HCT-116 colon, 51.5%; with HCC-2998 colon, 71.1%; in the experiment on KM12 colon, 80.8%.

`Nc1ccc(Nc2nccc(-c3ccc4ccccc4c3)n2)cc1`: the growth was 29.7% in the experiment on RPMI-8226 leukemia; 48.2% with OVCAR-8 ovarian; 69.1% with OVCAR-5 ovarian; 56.4% in the experiment with OVCAR-4 ovarian; 60.7% in the experiment on SK-OV-3 ovarian; 38.2% in the experiment on IGROV1 ovarian. The growth in the experiment on OVCAR-3 ovarian is 46.9%; in the experiment on HS 578T breast, 43.1%; with NCI/ADR-RES ovarian, 18.4%; in the experiment with T-47D breast it was 57.1%; in the experiment on MDA-MB-435 melanoma it was 8.53% (active); with SW-620 colon, 33.1%. Also, the growth is 19% in the experiment with MCF7 breast, 26.2% in the experiment with HCT-116 colon, 71.9% with HCC-2998 colon and 27.2% in the experiment with KM12 colon.

In the case of `O=S(=O)(Nc1ccc(F)c(Cl)c1)c1ccc(-c2cnc(C3CC3)o2)cc1`, the growth in the experiment on RPMI-8226 leukemia is 19.3%; in the experiment on OVCAR-8 ovarian, 21.7%; with OVCAR-5 ovarian, 34.4%; in the experiment on OVCAR-4 ovarian, 39.1%; in the experiment on SK-OV-3 ovarian, 35.1%; in the experiment on IGROV1 ovarian, 27.3%. Also, the growth with OVCAR-3 ovarian is -8.13% (active); in the experiment with HS 578T breast, 11.3%; with NCI/ADR-RES ovarian, -17% (active); in the experiment with T-47D breast, 27.4%; in the experiment with BT-549 breast, 36.3%; in the experiment with MDA-MB-435 melanoma, 2.08% (active). The growth in the experiment with SW-620 colon was 17.3%; in the experiment with HCT-116 colon it was 19.7%; in the experiment on HCC-2998 colon it was 32%; with KM12 colon it was 30.8%.

For the molecule `O=S(=O)(Nc1ccc(Cl)cc1Cl)c1ccc(-c2cnc(C3CC3)o2)cc1`, the growth in the experiment with RPMI-8226 leukemia is 21.6%; with OVCAR-8 ovarian, 26.5%; with OVCAR-5 ovarian, 40.2%; in the experiment with OVCAR-4 ovarian, 52.6%; in the experiment on SK-OV-3 ovarian, 41.6%; in the experiment on IGROV1 ovarian, 29.2%. Moreover, the growth in the experiment with OVCAR-3 ovarian is -17.8% (active); in the experiment with HS 578T breast it was 9.44% (active); with NCI/ADR-RES ovarian, 0.514% (active); in the experiment on T-47D breast it was 33.9%; in the experiment on BT-549 breast it was 47%; with MDA-MB-435 melanoma it was -5.62% (active). In addition, the growth with SW-620 colon is 21%; in the experiment with HCT-116 colon, 24.9%; with HCC-2998 colon it was 39.3%; in the experiment on KM12 colon, 33.3%.

For `O=C(CN1CCN(c2cc3c(cc2F)c(=O)c(C(=O)N/N=C/c2ccccc2)cn3C2CC2)CC1)N/N=C\c1ccccc1`, the growth in the experiment on RPMI-8226 leukemia is 39.2%; in the experiment with OVCAR-8 ovarian, 73.9%; with OVCAR-5 ovarian, 98.6%; in the experiment on OVCAR-4 ovarian it was 89.8%; in the experiment with SK-OV-3 ovarian it was 124%; with IGROV1 ovarian, 54.4%. Besides, the growth in the experiment with OVCAR-3 ovarian was 77%; with HS 578T breast, 84.8%; with T-47D breast it was 92%; in the experiment on BT-549 breast, 65.2%; in the experiment on MDA-MB-435 melanoma, 78.6%; in the experiment on SW-620 colon, 87.8%. In addition, the growth was 53.2% with MCF7 breast, 70.7% in the experiment on HCT-116 colon, 91% in the experiment on HCC-2998 colon and 71.1% with KM12 colon.

Consider `CN1Cc2c(cc(CN3CCCCC3)n2C)C(c2ccc(Br)cc2)C1` (centres undefined), for which the growth was 81.4% in the experiment with RPMI-8226 leukemia; 96.9% in the experiment with OVCAR-8 ovarian; 96.1% with OVCAR-5 ovarian; 86.6% in the experiment on OVCAR-4 ovarian; 93.7% in the experiment with SK-OV-3 ovarian; 96.3% in the experiment on IGROV1 ovarian. For the same molecule, the growth in the experiment with OVCAR-3 ovarian is 95.4%; with HS 578T breast, 76.3%; in the experiment on NCI/ADR-RES ovarian it was 88.1%; in the experiment with BT-549 breast, 83.1%; with MDA-MB-435 melanoma it was 65.5%; with SW-620 colon, 90.8%. Further, the growth with MCF7 breast is 71.8%; in the experiment on HCT-116 colon, 61.8%; in the experiment with HCC-2998 colon it was 84.2%; in the experiment on KM12 colon it was 94.5%.
